{"source": "PubChem BioAssay (NCATS)", "key": {"[1]": {"assay": "Primary qHTS for inhibitors of nuclear receptor binding SET domain protein 2 (NSD2) in an isogenic RCH-ACV NSD2 p.E1099K mutant (9B) (AID 1645876); also: nearly all actives have a fitted effect of over 70% in size; also: potency is read from the fitted curve at half-maximal effect", "details": "RCH-ACV NSD2 E1099K (9B) viability, CellTiter-Glo, 72 h; series mostly up to 44.9 µM"}, "[2]": {"assay": "Primary qHTS for inhibitors of nuclear receptor binding SET domain protein 2 (NSD2) in an RCH-ACV wild type WT cells (2C) (AID 1645877); also: nearly all actives have a fitted effect of over 70% in size; also: potency is read from the fitted curve at half-maximal effect", "details": "RCH-ACV NSD2 WT (2C) viability, CellTiter-Glo, 72 h; series mostly up to 44.9 µM"}, "[3]": {"molecular_target": "Papain (Carica papaya) (UniProt P00784)", "sequence (P00784 whole entry, looked up)": "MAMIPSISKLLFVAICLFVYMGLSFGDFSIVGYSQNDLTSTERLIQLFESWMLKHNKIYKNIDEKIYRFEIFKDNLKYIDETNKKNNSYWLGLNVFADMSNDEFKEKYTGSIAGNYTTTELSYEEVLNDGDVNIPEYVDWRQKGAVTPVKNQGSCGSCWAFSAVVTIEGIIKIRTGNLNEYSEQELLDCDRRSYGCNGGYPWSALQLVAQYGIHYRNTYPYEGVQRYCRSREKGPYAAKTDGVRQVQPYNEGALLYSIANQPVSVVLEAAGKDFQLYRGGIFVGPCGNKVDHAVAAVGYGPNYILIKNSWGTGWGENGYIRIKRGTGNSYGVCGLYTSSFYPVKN", "assay": "Primary qHTS assay for inhibitors of the protease papain (AID 1645873); also: potency is read from the fitted curve at half-maximal effect", "details": "papain Z-FR-AMC cleavage, AMC fluorescence; series mostly up to 49.8 µM"}, "[4]": {"molecular_target": "Cytochrome P450 2C9 (Homo sapiens) (UniProt P11712)", "sequence (P11712 whole entry, looked up)": "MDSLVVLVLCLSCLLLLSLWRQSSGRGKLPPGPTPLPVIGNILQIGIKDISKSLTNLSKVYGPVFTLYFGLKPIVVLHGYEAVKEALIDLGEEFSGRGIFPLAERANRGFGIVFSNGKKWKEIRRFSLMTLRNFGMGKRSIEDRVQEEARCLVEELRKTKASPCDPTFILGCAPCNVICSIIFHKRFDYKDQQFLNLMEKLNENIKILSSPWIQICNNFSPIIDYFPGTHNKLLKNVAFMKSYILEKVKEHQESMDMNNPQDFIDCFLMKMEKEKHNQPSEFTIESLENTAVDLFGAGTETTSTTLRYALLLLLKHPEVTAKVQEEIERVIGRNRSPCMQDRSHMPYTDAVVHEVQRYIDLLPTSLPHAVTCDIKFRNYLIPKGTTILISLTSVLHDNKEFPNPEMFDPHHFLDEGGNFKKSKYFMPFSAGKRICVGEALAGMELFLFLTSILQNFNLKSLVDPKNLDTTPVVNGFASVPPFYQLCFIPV", "assay": "Cytochrome P450 family 2 subfamily C member 9 (CYP2C9) small molecule antagonists: luciferase biochemical (cell-free) qHTS assay (AID 1645842; active = well fitted curve in the direction sought with a large enough effect in the repeat runs; an effect the other way counts as inactive or inconclusive; also: nearly all actives have a fitted effect of over 55% in size)", "details": "P450-Glo CYP2C9 enzyme assay, luciferin luminescence; series mostly up to 57.4 µM", "how_it_was_run": "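Luminescence, after 20 min with luciferin detection reagent, reflected CYP2C9 turnover during a 1 h NADPH-driven reaction at 37C. Enzyme-substrate mix contained 0.4% bovine serum albumin and was preincubated with compound 10 min at room temperature.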"}, "[5]": {"molecular_target": "Rap guanine nucleotide exchange factor 3 (Homo sapiens) (UniProt O95398)", "sequence (O95398 whole entry, looked up)": "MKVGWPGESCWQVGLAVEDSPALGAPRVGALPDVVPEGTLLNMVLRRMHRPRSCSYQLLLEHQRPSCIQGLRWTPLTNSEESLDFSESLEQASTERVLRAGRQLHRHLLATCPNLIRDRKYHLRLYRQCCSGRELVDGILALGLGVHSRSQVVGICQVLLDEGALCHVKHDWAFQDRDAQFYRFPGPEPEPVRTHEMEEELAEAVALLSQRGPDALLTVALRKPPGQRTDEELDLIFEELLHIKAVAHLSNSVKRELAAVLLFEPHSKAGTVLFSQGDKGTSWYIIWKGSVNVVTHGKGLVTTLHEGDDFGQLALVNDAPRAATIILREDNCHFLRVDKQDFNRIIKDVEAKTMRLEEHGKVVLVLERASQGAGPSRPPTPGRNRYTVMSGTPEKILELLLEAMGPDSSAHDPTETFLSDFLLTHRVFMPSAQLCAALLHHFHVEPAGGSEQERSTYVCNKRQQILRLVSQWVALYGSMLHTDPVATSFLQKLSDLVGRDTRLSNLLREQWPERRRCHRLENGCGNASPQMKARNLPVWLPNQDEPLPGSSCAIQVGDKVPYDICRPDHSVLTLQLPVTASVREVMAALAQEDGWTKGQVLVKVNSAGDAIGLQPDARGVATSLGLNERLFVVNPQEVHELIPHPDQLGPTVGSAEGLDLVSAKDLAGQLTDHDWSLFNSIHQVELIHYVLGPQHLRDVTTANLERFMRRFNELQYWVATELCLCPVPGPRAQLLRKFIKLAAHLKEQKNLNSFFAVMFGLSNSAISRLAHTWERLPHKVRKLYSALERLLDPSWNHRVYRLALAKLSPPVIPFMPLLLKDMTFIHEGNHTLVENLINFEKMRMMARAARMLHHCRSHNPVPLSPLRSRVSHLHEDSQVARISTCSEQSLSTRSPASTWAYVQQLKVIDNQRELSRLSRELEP", "assay": "Confirmatory qHTS for agonist of cAMP-regulated guanine nucleotide exchange factor 3 (EPAC1) (AID 1645881);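 also: EPAC1 catalysed release of BODIPY-GDP from Rap1B seen as fluorescence loss; nearly all actives have a fitted effect of over 75% in size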", "details": "EPAC1 Rap1B BODIPY-GDP exchange fluorescence; series mostly up to 154 µM"}, "[6]": {"molecular_target": "Rap guanine nucleotide exchange factor 4 (Homo sapiens) (UniProt Q8WZA2)", "sequence (Q8WZA2 whole entry, looked up)": "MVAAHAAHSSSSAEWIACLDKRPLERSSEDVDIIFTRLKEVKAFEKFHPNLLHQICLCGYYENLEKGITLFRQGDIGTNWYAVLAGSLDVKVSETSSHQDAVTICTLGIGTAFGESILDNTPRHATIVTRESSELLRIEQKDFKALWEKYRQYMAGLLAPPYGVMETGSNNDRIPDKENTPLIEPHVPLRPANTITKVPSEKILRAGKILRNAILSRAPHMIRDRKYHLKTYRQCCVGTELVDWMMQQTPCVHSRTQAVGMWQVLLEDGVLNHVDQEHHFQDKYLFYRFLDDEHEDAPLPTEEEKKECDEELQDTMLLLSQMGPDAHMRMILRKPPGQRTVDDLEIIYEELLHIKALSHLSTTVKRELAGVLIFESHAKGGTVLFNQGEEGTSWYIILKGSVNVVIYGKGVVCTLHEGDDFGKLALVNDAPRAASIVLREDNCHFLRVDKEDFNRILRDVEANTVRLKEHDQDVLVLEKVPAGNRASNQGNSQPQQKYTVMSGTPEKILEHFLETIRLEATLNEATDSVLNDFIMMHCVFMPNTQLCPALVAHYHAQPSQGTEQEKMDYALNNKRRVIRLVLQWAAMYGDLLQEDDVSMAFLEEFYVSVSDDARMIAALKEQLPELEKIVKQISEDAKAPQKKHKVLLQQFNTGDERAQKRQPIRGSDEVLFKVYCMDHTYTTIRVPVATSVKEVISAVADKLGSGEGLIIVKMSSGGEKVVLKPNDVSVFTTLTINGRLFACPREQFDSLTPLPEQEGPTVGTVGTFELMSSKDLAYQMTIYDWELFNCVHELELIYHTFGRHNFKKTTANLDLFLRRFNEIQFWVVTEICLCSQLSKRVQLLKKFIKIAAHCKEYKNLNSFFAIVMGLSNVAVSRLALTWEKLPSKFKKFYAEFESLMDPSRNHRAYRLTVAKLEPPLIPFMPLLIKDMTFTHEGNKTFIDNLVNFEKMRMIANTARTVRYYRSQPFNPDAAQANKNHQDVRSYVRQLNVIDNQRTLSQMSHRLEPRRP", "assay": "Confirmatory qHTS for agonist of cAMP-regulated guanine nucleotide exchange factor 4 (EPAC2) (AID 1645884);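 also: nucleotide exchange releases bodipy-GDP from Rap1 and this lowers its fluorescence; nearly all actives have a fitted effect of over 65% in size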", "details": "EPAC2 GEF activity, Rap1B-BODIPY-GDP fluorescence; series mostly up to 154 µM"}, "[7]": {"molecular_target": "Rap guanine nucleotide exchange factor 4 (Homo sapiens) (UniProt Q8WZA2)", "assay": "Confirmatory qHTS for antagonist of cAMP-regulated guanine nucleotide exchange factor 4 (EPAC2) (AID 1645885); also: nearly all actives have a fitted effect of over 25% in size; also: potency is read from the fitted curve at half-maximal effect", "details": "EPAC2 Rap1B-BODIPY-GDP exchange fluorescence, biochemical; series mostly up to 114 µM"}, "[8]": {"molecular_target": "Rap guanine nucleotide exchange factor 3 (Homo sapiens) (UniProt O95398)", "assay": "Counterscreen qHTS for antagonist of cAMP-regulated guanine nucleotide exchange factor 3 (EPAC1) (AID 1645888)", "details": "Rap1B-BODIPY-GDP nucleotide exchange, fluorescence; series mostly up to 154 µM", "how_it_was_run": "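Measured: fluorescence of BODIPY-GDP bound to Rap1B, which falls as exchange proceeds. Conditions include 50 uM competing GDP, 5 and 30 min reads, and a later cAMP challenge for antagonist detection.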"}, "[9]": {"molecular_target": "Rap guanine nucleotide exchange factor 3 (Homo sapiens) (UniProt O95398)", "assay": "Confirmatory qHTS for antagonist of cAMP-regulated guanine nucleotide exchange factor 3 (EPAC1) (AID 1645880); also: nearly all actives have a fitted effect of over 55% in size", "details": "EPAC1 Rap1B-BODIPY-GDP exchange, fluorescence; series mostly up to 115 µM", "how_it_was_run": "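Nucleotide exchange uses 100 nM EPAC1, 250 nM RAP1B-BODIPY-GDP and 50 uM GDP, with compounds in a concentration-titration series. After 5 min at room temperature, fluorescence (480 nm ex/540 nm em) is read every 5 min for 30 min. Data are normalized to control ATA and DMSO.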"}}, "note": "Values joined by “and” are separate entries in the source; they are usually repeats but may differ in a detail not shown here. Identical values can stand only once. Records with an inconclusive call do not appear. Entries that show only a call come without a potency. Where a structure was tested more than once in an assay, its records may differ in their call. Active and inactive are the calls of the source. Unless noted, calls follow the shape of the dose curve; as a rule, active = well fitted curve in the direction sought with a large enough effect; inconclusive = small, poorly fitted or top-dose-only effect, or another doubt; inactive = no such curve, though single readings can be large; an effect the other way counts as inactive or inconclusive."}
{"compound": "CS(=O)(=O)CCNCc1ccc(-c2ccc3ncnc(Nc4ccc(OCc5cccc(F)c5)c(Cl)c4)c3c2)o1", "values": [{"measurement": "Potency", "setting": "[1]", "value": "18.8 µM (active) and 9.16 µM (active) and 16.6 µM (active)"}, {"measurement": "Potency", "setting": "[2]", "value": "11.9 µM (active) and 7.28 µM (active) and 16.6 µM (active)"}]}
{"compound": "CN(C)CCOC(c1ccccc1)c1ccccc1", "values": [{"measurement": "Potency", "setting": "[3]", "value": "inactive"}, {"measurement": "Potency", "setting": "[1]", "value": "inactive"}, {"measurement": "Potency", "setting": "[2]", "value": "inactive"}]}
{"compound": "Cc1ccccc1N1C(=O)c2cc(S(N)(=O)=O)c(Cl)cc2NC1C", "note": "(stereo unspecified)", "values": [{"measurement": "Potency", "setting": "[4]", "value": "inactive"}, {"measurement": "Potency", "setting": "[1]", "value": "inactive"}, {"measurement": "Potency", "setting": "[2]", "value": "inactive"}]}
{"compound": "CNCCCC12CCC(c3ccccc31)c1ccccc12", "values": [{"measurement": "Potency", "setting": "[3]", "value": "inactive"}, {"measurement": "Potency", "setting": "[1]", "value": "21.1 µM (active) and 20.9 µM (active)"}, {"measurement": "Potency", "setting": "[2]", "value": "18.8 µM (active) and 20.9 µM (active)"}]}
{"compound": "CN(Cc1cnc2nc(N)nc(N)c2n1)c1ccc(C(=O)N[C@@H](CCC(=O)O)C(=O)O)cc1", "values": [{"measurement": "Potency", "setting": "[1]", "value": "9.4 nM (active) and 148 nM (active)"}, {"measurement": "Potency", "setting": "[2]", "value": "9.4 nM (active) and 148 nM (active)"}]}
{"compound": "NC(CO)C(=O)NNCc1ccc(O)c(O)c1O", "note": "(stereo unspecified)", "values": [{"measurement": "Potency", "setting": "[3]", "value": "inactive"}, {"measurement": "Potency", "setting": "[1]", "value": "26.3 µM (active)"}]}
{"compound": "CN(C)c1nc(N(C)C)nc(N(C)C)n1", "values": [{"measurement": "Potency", "setting": "[3]", "value": "inactive"}, {"measurement": "Potency", "setting": "[1]", "value": "inactive"}, {"measurement": "Potency", "setting": "[2]", "value": "inactive"}]}
{"compound": "CC(C)(Oc1ccc(C2CC2(Cl)Cl)cc1)C(=O)O", "note": "(stereo unspecified)", "values": [{"measurement": "Potency", "setting": "[3]", "value": "inactive"}, {"measurement": "Potency", "setting": "[1]", "value": "inactive"}, {"measurement": "Potency", "setting": "[2]", "value": "inactive"}]}
{"compound": "O=C(c1ccc(OCCN2CCCCC2)cc1)c1c(-c2ccc(O)cc2)sc2cc(O)ccc12", "values": [{"measurement": "Potency", "setting": "[3]", "value": "inactive"}, {"measurement": "Potency", "setting": "[1]", "value": "21.1 µM (active) and 23.5 µM (active) and 20.6 µM (active)"}, {"measurement": "Potency", "setting": "[2]", "value": "13.3 µM (active) and 18.6 µM (active) and 18.4 µM (active)"}]}
{"compound": "NC(=O)NO", "values": [{"measurement": "Potency", "setting": "[3]", "value": "inactive"}, {"measurement": "Potency", "setting": "[1]", "value": "inactive"}, {"measurement": "Potency", "setting": "[2]", "value": "inactive"}]}
{"compound": "O=c1c(O)c(-c2ccc(O)c(O)c2)oc2cc(O)cc(O)c12", "values": [{"measurement": "Potency", "setting": "[3]", "value": "inactive"}, {"measurement": "Potency", "setting": "[1]", "value": "11.9 µM (active) and inactive and 9.2 µM (active)"}, {"measurement": "Potency", "setting": "[2]", "value": "inactive and 14.6 µM (active)"}, {"measurement": "Potency", "setting": "[5]", "value": "inactive"}, {"measurement": "Potency", "setting": "[6]", "value": "inactive"}, {"measurement": "Potency", "setting": "[7]", "value": "75.7 µM (active)"}, {"measurement": "outcome", "setting": "[8]", "value": "inactive"}]}
{"compound": "CC(C)(C)C(=O)Oc1ccc(S(=O)(=O)Nc2ccccc2C(=O)NCC(=O)O)cc1", "values": [{"measurement": "Potency", "setting": "[3]", "value": "inactive"}, {"measurement": "Potency", "setting": "[1]", "value": "inactive"}, {"measurement": "Potency", "setting": "[2]", "value": "inactive"}]}
{"compound": "O=C(c1ccc(F)cc1)C1CCN(CCn2c(=O)[nH]c3ccccc3c2=O)CC1", "values": [{"measurement": "Potency", "setting": "[3]", "value": "inactive"}, {"measurement": "Potency", "setting": "[1]", "value": "inactive"}, {"measurement": "Potency", "setting": "[2]", "value": "inactive"}]}
{"compound": "Cn1cnc2c1c(=O)[nH]c(=O)n2C", "values": [{"measurement": "Potency", "setting": "[3]", "value": "inactive"}, {"measurement": "Potency", "setting": "[1]", "value": "inactive"}, {"measurement": "Potency", "setting": "[2]", "value": "inactive"}]}
{"compound": "CC12CC3CC(C)(C1)CC(N)(C3)C2", "values": [{"measurement": "Potency", "setting": "[3]", "value": "inactive"}, {"measurement": "Potency", "setting": "[1]", "value": "inactive"}]}
{"compound": "CCOC(=O)Nc1ccc(NCc2ccc(F)cc2)nc1N", "values": [{"measurement": "Potency", "setting": "[1]", "value": "inactive"}, {"measurement": "Potency", "setting": "[2]", "value": "inactive"}, {"measurement": "outcome", "setting": "[9]", "value": "inactive"}, {"measurement": "Potency", "setting": "[5]", "value": "inactive"}, {"measurement": "Potency", "setting": "[6]", "value": "inactive"}, {"measurement": "Potency", "setting": "[7]", "value": "inactive"}, {"measurement": "outcome", "setting": "[8]", "value": "inactive"}]}
{"compound": "CCOC(=O)C(C)(C)Oc1ccc(Cl)cc1", "values": [{"measurement": "Potency", "setting": "[3]", "value": "inactive"}, {"measurement": "Potency", "setting": "[1]", "value": "inactive"}, {"measurement": "Potency", "setting": "[2]", "value": "inactive"}]}
{"compound": "O=C1c2c(O)ccc(O)c2C(=O)c2c(NCCNCCO)ccc(NCCNCCO)c21", "values": [{"measurement": "Potency", "setting": "[3]", "value": "inactive"}, {"measurement": "Potency", "setting": "[1]", "value": "0.186 µM (active)"}, {"measurement": "Potency", "setting": "[2]", "value": "132 nM (active)"}]}
{"compound": "Cc1cnc(C(=O)NCCc2ccc(S(=O)(=O)NC(=O)NC3CCCCC3)cc2)cn1", "values": [{"measurement": "Potency", "setting": "[3]", "value": "inactive"}]}
{"compound": "O=C1Cc2cc(CCN3CCN(c4nsc5ccccc45)CC3)c(Cl)cc2N1", "values": [{"measurement": "Potency", "setting": "[3]", "value": "3.55 µM (active)"}, {"measurement": "Potency", "setting": "[1]", "value": "15 µM (active)"}, {"measurement": "Potency", "setting": "[2]", "value": "20500 nM (active)"}]}
{"compound": "NCCc1cnc[nH]1", "values": [{"measurement": "Potency", "setting": "[3]", "value": "inactive"}, {"measurement": "Potency", "setting": "[1]", "value": "inactive"}, {"measurement": "Potency", "setting": "[2]", "value": "inactive"}]}
{"compound": "COc1ccccc1OCC(O)CN1CCN(CC(=O)Nc2c(C)cccc2C)CC1", "note": "(stereo unspecified)", "values": [{"measurement": "Potency", "setting": "[3]", "value": "inactive"}, {"measurement": "Potency", "setting": "[1]", "value": "inactive"}, {"measurement": "Potency", "setting": "[2]", "value": "inactive"}]}
{"compound": "NCCS(=O)(=O)O", "values": [{"measurement": "Potency", "setting": "[3]", "value": "inactive"}, {"measurement": "Potency", "setting": "[1]", "value": "inactive"}, {"measurement": "Potency", "setting": "[2]", "value": "inactive"}, {"measurement": "outcome", "setting": "[9]", "value": "inactive"}, {"measurement": "Potency", "setting": "[5]", "value": "inactive"}, {"measurement": "Potency", "setting": "[6]", "value": "inactive"}, {"measurement": "Potency", "setting": "[7]", "value": "inactive"}]}
{"compound": "COc1ccccc1OCCNCC(O)COc1cccc2[nH]c3ccccc3c12", "note": "(stereo unspecified)", "values": [{"measurement": "Potency", "setting": "[3]", "value": "inactive"}]}
